Common to all, as to test: qHTS profiling for inhibitors of Plasmodium falciparum proliferation (AID 504749); further: nearly all actives have a fitted effect of over 60% in size
Common to all, as to conditions: P. falciparum in erythrocytes, SYBR Green DNA, 72 h; series mostly up to 28.7 µM
Background: In qHTS, concentration-response curves come from the screen itself.

The test system of assay [1] is ATS95. In outline: (§1)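 Each compound contacts P. falciparum-infected red blood cells for 72 h at 37 C; lysis buffer (Tris, EDTA, saponin, Triton X, SYBR Green I) is added and fluorescence measured next morning; values normalized to controls.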
Assay [2] deals with C2A. The gist of the method: as §1
Assay [3] relates to CP185. In outline:
as §1

In assay [4] the test system is CP191. The gist of the method:
as §1

Assay [5] deals with CP192. In outline: as §1
Assay [6] has as its system CP194. In outline: as §1
Assay [7] concerns CP201. In outline: as §1
Assay [8] has as its system CP203. The gist of the method: as §1
The test system of assay [9] is CP211. The gist of the method:
as §1

Assay [10] relates to CP215. The gist of the method:
as §1

For assay [11], the system named is CP217. The gist of the method: as §1
Assay [12] has as its system CP238. In outline:
as §1

In assay [13] the test system is CP247. In outline:
as §1

For assay [14], the system named is CP252. The gist of the method:
as §1

The subject of assay [15] is CP256. In outline:
as §1

The test system of assay [16] is CP260. The gist of the method: as §1
The subject of assay [17] is CP262. The gist of the method:
as §1

Assay [18] deals with CP265. In outline: as §1
The test system of assay [19] is CP237. In outline:
as §1

Assay [20] has as its system CP250. The gist of the method:
as §1

Results filed as inconclusive are left out. The source made the active and inactive calls. The call rests on the fitted dose curve; in most records, active means well fitted inhibition curve with a large enough effect; inconclusive means small, poorly fitted or top-dose-only effect; inactive means flat fitted curve, though single readings scatter.
Potency means the concentration at half of the fitted maximal effect.

Turning to `Cc1cccc(C)c1NC(=O)CN1CCCC1`, the Potency result in assay [1], in [2], in assay [3], in [4], in assay [5] and in assay [6] was “inactive” each time. Besides, the Potency result in assay [7], in [8], in assay [9], in assay [10], in assay [11] and in assay [12] was “inactive” throughout. Further, the Potency entry in assay [13], in assay [14], in assay [15], in assay [16], in assay [17] and in [18] was “inactive” each time.

Take `N#CCC(=O)NN`: the Potency result in assay [1], in [2], in assay [3], in assay [4], in [5] and in [6] was “inactive” each time. For the same compound, the Potency result in [7], in assay [8], in [9], in assay [11], in assay [19] and in assay [12] was “inactive” in each case. The Potency entry in assay [13], in assay [20], in [14], in [15], in assay [16] and in assay [17] was “inactive” each time. Moreover, the Potency result in [18] was “inactive”.

In the case of `O=C(Oc1cccc2cccnc12)c1ccccc1`, the Potency result in assay [1], in assay [2], in assay [3], in assay [4], in [5] and in [6] was “inactive” in each case. Moreover, the Potency entry in assay [7], in assay [8], in assay [9], in assay [10], in assay [11] and in assay [19] was “inactive” throughout. The Potency entry in assay [12], in assay [13], in assay [20], in [14], in [15] and in assay [17] was “inactive” in each case. Moreover, in assay [18], the Potency entry is “inactive”.

Regarding `FC(F)(F)C(F)(F)C(F)(F)C(F)(F)C(F)(F)C(F)(F)C(F)(F)C(F)(F)Br`, the Potency result in assay [1], in [2], in assay [3], in [4], in [5] and in assay [6] was “inactive” each time. Also, the Potency result in assay [7], in assay [8], in assay [9], in assay [10], in assay [11] and in assay [19] was “inactive” in each case. For the same compound, the Potency result in assay [12], in assay [13], in assay [20], in [14], in assay [15] and in assay [16] was “inactive” in each case. In addition, the Potency entry in [17] and in assay [18] was “inactive” in each case.

Turning to `Cc1cccc(C)c1NC(=O)CN1CCCCCC1`, the Potency entry in [1], in assay [2], in assay [3], in assay [4], in assay [5] and in assay [6] was “inactive” in each case. The Potency result in assay [7], in [8], in [9], in assay [10], in assay [11] and in assay [12] was “inactive” each time. For the same compound, the Potency result in [13], in [20], in assay [14], in assay [15], in [16] and in assay [17] was “inactive” each time. Also, the Potency result in assay [18] is “inactive”.

Regarding `COc1ccccc1N1CCN(CCCCNC(=O)c2ccc(-c3ccc(C(C)=O)cc3)cc2)CC1`, the Potency result in assay [1], in [2], in [3], in [4], in assay [5] and in [6] was “inactive” each time. Moreover, the Potency entry in [7], in [8], in assay [9], in assay [10], in assay [11] and in [12] was “inactive” in each case. In addition, the Potency result in assay [13], in [20], in [14], in assay [15], in assay [16] and in assay [17] was “inactive” each time. Further, in assay [18], the Potency result is “inactive”.

In the case of `CC(C)Nc1cccnc1N1CCN(C(=O)c2cc3cc(NS(C)(=O)=O)ccc3[nH]2)CC1`, the Potency entry in assay [1], in assay [2], in [3], in [4], in [5] and in assay [6] was “inactive” each time. Besides, the Potency entry in [7], in [8], in [9], in [10], in assay [11] and in [19] was “inactive” each time. For the same compound, the Potency entry in [12], in [20], in assay [14], in assay [15], in [16] and in assay [18] was “inactive” each time.

On to `C#C[C@]1(O)CC[C@H]2[C@@H]3CCC4=CC(=O)CC[C@@H]4[C@H]3CC[C@@]21CC`, for which the Potency entry in assay [1], in assay [2], in assay [3], in assay [4], in assay [5] and in [6] was “inactive” each time. Further, the Potency entry in assay [7], in [8], in assay [9], in assay [10], in assay [11] and in assay [12] was “inactive” in each case. Moreover, the Potency entry in assay [13], in assay [20], in assay [14], in assay [15], in [17] and in assay [18] was “inactive” each time. Also, in assay [19], the Potency was 6.31 µM (active).

As for `C[N+]1(CC2COC(c3ccccc3)(C3CCCCC3)O2)CCCCC1` (stereo unspecified), the Potency in assay [1] is 6.31 µM (active); in [2], 10 µM (active); in assay [3], 5.01 µM (active); in assay [4], 5.62 µM (active); in [5] it was 4.78 µM (active); in [6], 6.01 µM (active). Moreover, the Potency was 10.7 µM (active) in [7]; 4.78 µM (active) in assay [8]; 4.78 µM (active) in assay [9]; 5.36 µM (active) in [10]; 8.91 µM (active) in assay [11]; 7.08 µM (active) in [19]. Moreover, the Potency is 7.08 µM (active) in assay [12]; 10 µM (active) in [14]; 10 µM (active) in assay [15]; 4.47 µM (active) in assay [16]; 5.36 µM (active) in [17]; 10 µM (active) in [18].

Take `NC(N)=NCc1cccc(I)c1`: the Potency result in assay [1], in assay [2], in [3], in assay [4], in [5] and in assay [6] was “inactive” in each case. The Potency result in assay [7], in [8], in assay [9], in assay [10], in assay [11] and in [19] was “inactive” each time. In addition, the Potency entry in [12], in assay [13], in [20], in assay [14], in assay [15] and in assay [18] was “inactive” in each case.

In the case of `CCCCCCCCCCCCCCCC(=O)O`, the Potency result in assay [1], in assay [2], in [3], in assay [4], in assay [5] and in assay [6] was “inactive” in each case. Moreover, the Potency result in assay [7], in assay [8], in assay [9], in [10], in assay [11] and in assay [19] was “inactive” each time. Further, the Potency result in [12], in [13], in assay [20], in [14], in assay [15] and in assay [16] was “inactive” in each case. Also, the Potency result in assay [17] and in [18] was “inactive” each time.

For the compound `Nc1ccc(S(=O)(=O)NCc2ccccc2)cc1`, the Potency result in assay [1], in assay [2], in assay [3], in assay [4], in [5] and in assay [6] was “inactive” throughout. The Potency entry in assay [7], in [8], in [9], in assay [10], in assay [11] and in assay [19] was “inactive” in each case. Besides, the Potency entry in assay [12], in [13], in [20], in assay [14], in assay [15] and in assay [16] was “inactive” throughout. Further, the Potency result in assay [17] and in assay [18] was “inactive” in each case.

`O=C1C(CCS(=O)c2ccccc2)C(=O)N(c2ccccc2)N1c1ccccc1` (stereo unspecified): the Potency entry in assay [1], in [2], in [3], in [4], in [5] and in [6] was “inactive” throughout. For the same compound, the Potency entry in assay [7], in assay [8], in assay [9], in assay [11], in assay [19] and in assay [12] was “inactive” throughout. For the same compound, the Potency entry in [13], in assay [20], in assay [14], in [15], in assay [16] and in assay [17] was “inactive” in each case. Also, in assay [18], the Potency result was “inactive”.

Regarding `COP(=O)(OC)OC(c1ccc(Cl)cc1)P(=O)(OC)OC` (stereo unspecified), the Potency result in assay [1], in assay [2], in [3], in [4], in assay [5] and in [6] was “inactive” in each case. The Potency entry in assay [7], in assay [8], in assay [9], in assay [10], in assay [11] and in assay [19] was “inactive” each time. Further, the Potency entry in assay [12], in [13], in [20], in assay [14], in assay [15] and in assay [16] was “inactive” each time. Besides, the Potency result in assay [17] and in assay [18] was “inactive” each time.

The record behind these values is PubChem BioAssay (NCATS).
